Data taken from PubChem BioAssay.
For some assays here: Entries with a potency or affinity are not part of this list. Calls of active or inactive are those of the source. How the calls were made is not given here.

biological target: Plasmodium falciparum protein kinase 6 (PK6, PF3D7_1337100) (UniProt Q8IDW1); assay: PfPK6 kinase inhibitors, biochemical, TCAMS library (AID 1159586); settings: recombinant PfPK6, Kinase-Glo ATP depletion luminescence
Sequence (Q8IDW1 1-305): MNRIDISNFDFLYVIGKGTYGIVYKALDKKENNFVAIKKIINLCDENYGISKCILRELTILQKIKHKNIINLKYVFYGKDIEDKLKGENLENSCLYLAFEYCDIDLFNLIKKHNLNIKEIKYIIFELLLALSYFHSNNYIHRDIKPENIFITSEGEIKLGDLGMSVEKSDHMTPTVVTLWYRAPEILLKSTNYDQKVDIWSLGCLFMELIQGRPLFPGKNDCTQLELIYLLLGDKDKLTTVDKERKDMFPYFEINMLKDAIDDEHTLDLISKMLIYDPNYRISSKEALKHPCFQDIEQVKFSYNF

For `COc1cccc2c1CCN(CCN1CCC(NC(=O)c3ccc(-c4cccc(Cl)c4Cl)cc3)CC1)C2`, which outcome is on record?
The outcome was “inactive”.

Which outcome does the source give for `C=CCC1OC(=O)c2cc(OC)cc(OC)c21` (stereo not given) here?
The outcome was “inactive”.

Which outcome does the source give for `COCC(=O)Nc1nc2ccccc2[nH]1` here?
The outcome was “inactive”.

For `COc1ccc(NC(=O)C2c3ccccc3C(=O)N(C3CCCC3)C2c2cccs2)cc1` (stereo not given), which outcome is on record?
The outcome was “inactive”.

How did the outcome turn out when `CN1C[C@@H](c2ccccc2)c2cc(O)c(CN3CCCCC3)cc2C[C@H]1Cc1ccccc1` was run?
The outcome was “inactive”.

For `CO/C(=C\C=C\c1cc2cc(Cl)c(Cl)cc2[nH]1)C(=O)NC1CCN(CCNc2ccccc2)CC1`, which outcome is on record?
Its outcome is “inactive”.

With `CC(C)(CC1CCCCC1)NC(=O)[C@H](CC1CCCCC1)Nc1ccc(C#N)c2ccccc12` as the compound, how does the outcome read?
The outcome was “inactive”.

For `CC[C@H](NC(=O)c1ccc(NC(=O)OC(C)(C)C)cc1)C(=O)N[C@@H](CO)C(=O)NCCCCc1ccccc1`, which outcome is on record?
Its outcome is “inactive”.

With `COc1ccccc1CNC(=O)c1ccc(N2CCN(c3ccncc3)CC2)cn1` as the compound, how does the outcome read?
Its outcome is “inactive”.

Which outcome does the source give for `CCCCCCCCCc1c(C)[nH]c2ccccc2c1=O` here?
The outcome was “inactive”.

`NC(N)=NN=Cc1ccc2c(c1)Cc1ccccc1-2` was tested. Which outcome did it give?
The outcome was “inactive”.

Which outcome does the source give for `CC(C)(C)c1ccc(C(=O)NC2CCC(CCN3CCc4ccc(S(C)(=O)=O)cc4CC3)CC2)cc1C(F)(F)F` (stereo not given) here?
The outcome was “inactive”.

How did the outcome turn out when `O=C(Nc1ccc2c(c1)OCO2)c1cc(-c2cccnc2)cnc1NCc1ccc2c(c1)OCO2` was run?
The outcome was “inactive”.

With `COc1ccc(Nc2ccnc3cc(-c4ccccn4)ccc23)cc1OC` as the compound, how does the outcome read?
The outcome was “inactive”.

`CC(C)Cn1c(Sc2ccc(C#N)c([N+](=O)[O-])c2)nnc1-c1cccs1` was tested. Which outcome did it give?
The outcome was “inactive”.

Which outcome does the source give for `Cc1cc(NC(=O)c2ccco2)ccc1OC1CCN(Cc2ccc(F)cc2)C1` (stereo not given) here?
The outcome was “inactive”.

How did the outcome turn out when `Cn1cncc1CNCc1ccc(-c2cccc(-c3nc4ccccc4[nH]3)c2)cc1` was run?
The outcome was “inactive”.

Which outcome does the source give for `COc1cc(C(=O)N2CCOC(CCN3CCc4c(c5ccccc5n4C)C3)(c3ccc(Cl)c(Cl)c3)C2)cc(OC)c1OC` (stereo not given) here?
Its outcome is “inactive”.

With `CC(C)C[C@H](NC(=O)c1cc2ccccc2s1)C(=O)N[C@H]1CCN(Cc2ccc(I)c(OCCN3CCCC3)c2)C1` as the compound, how does the outcome read?
Its outcome is “inactive”.

For `O=C(Nc1cc(F)cc(F)c1)N1CCOC(CCN2CCC(c3ccccc3)CC2)(c2ccc(Cl)c(Cl)c2)C1` (stereo not given), which outcome is on record?
The outcome was “inactive”.

`COc1ccc(-c2nc3cccnc3n2CC(=O)Nc2cc(Cl)c(Cl)cc2Cl)c(OC)c1` was tested. Which outcome did it give?
Its outcome is “inactive”.

With `CCCCn1c(C(C)Oc2ccc(Cl)cc2Cl)nc2cc(S(N)(=O)=O)ccc21` (stereo not given) as the compound, how does the outcome read?
Its outcome is “inactive”.

With `CC(C)N1CCN(c2ccc(OCCCN3CCN(c4cccc(Cl)c4Cl)CC3)c(C(F)(F)F)c2)CC1` as the compound, how does the outcome read?
The outcome was “inactive”.

For `COc1ccc(OC)c(Cc2cnc3nc(N)[nH]c(=O)c3c2C)c1`, which outcome is on record?
Its outcome is “inactive”.

How did the outcome turn out when `CCCCCCNC(=O)C1Cc2c([nH]c3ccc(C)cc23)C2(CCN(CCc3ccccc3)CC2)N1` (stereo not given) was run?
The outcome was “inactive”.

For `COc1cccc(NC(=O)NC2CCN(c3ccnc(Nc4cc(OC)c(OC)c(OC)c4)n3)C2)c1` (stereo not given), which outcome is on record?
Its outcome is “inactive”.

How did the outcome turn out when `Fc1ccc2nc(-c3ccc(-c4ccc(CNCCc5ccncc5)cc4)s3)[nH]c2c1` was run?
Its outcome is “inactive”.

Which outcome does the source give for `CC(C)C[C@@H](NC(=O)OC(C)(C)C)C(=O)Nc1ccc(Cc2ccc(NC(=O)[C@@H](CC(C)C)NC(=O)OC(C)(C)C)cc2)cc1` here?
Its outcome is “inactive”.

Which outcome does the source give for `COc1ccc(CNCCc2cccs2)cc1-c1ccc(S(=O)(=O)NCCN2CCCC2)s1` here?
The outcome was “inactive”.

With `O=c1c(NCCCN(Cc2ccc(F)cc2)c2ccccn2)c(NCc2cccnc2)c1=O` as the compound, how does the outcome read?
The outcome was “inactive”.

How did the outcome turn out when `CC(C)CNCc1ccc(-c2ccc(CN(CCCN3CCN(C)CC3)C(=O)CCC3CCCC3)cc2)cc1` was run?
Its outcome is “inactive”.

How did the outcome turn out when `CC(=O)C1=NN(c2ccc(C)cc2)C(c2cccs2)N1c1ccccc1` (stereo not given) was run?
The outcome was “inactive”.

Which outcome does the source give for `CCn1cc(-c2cc(C(=O)Nc3ccc(OC)cc3C)c3ccccc3n2)c(C)n1` here?
Its outcome is “inactive”.

How did the outcome turn out when `O=C(c1ccc(-c2ccc(-c3nc4ccc(C(F)(F)F)cc4[nH]3)s2)cc1)N1CCCCC1CN1CCC(O)C1` (stereo not given) was run?
Its outcome is “inactive”.

`O=C(NCC1CCN(CCN2CCc3ccc4c(c3C2)OCO4)CC1)c1ccc(-c2ccc(C(F)(F)F)cc2)cc1` was tested. Which outcome did it give?
Its outcome is “inactive”.

`O=C(NCCCCCN1CCC(c2c[nH]c3ccccc23)CC1)c1ccc(Cl)c(Cl)c1` was tested. Which outcome did it give?
The outcome was “inactive”.

With `FC(F)(F)c1ccc2nccc(NN=CC=Cc3ccccc3)c2c1` as the compound, how does the outcome read?
Its outcome is “inactive”.

Which outcome does the source give for `N#Cc1ccnc(-c2ccc(CNC3CCN(CC4Cn5c(=O)ccc6ccc(F)c4c65)CC3)cc2)c1` (stereo not given) here?
The outcome was “inactive”.

For `COc1cc2nc(NCc3ccc(S(N)(=O)=O)cc3)nc(Nc3ccc(Oc4ccccc4)cc3)c2cc1OC`, which outcome is on record?
The outcome was “inactive”.

For `Cc1nc(N)nc(N)c1OCc1cccc2c1ccc1ccccc12`, which outcome is on record?
Its outcome is “inactive”.

biological target: Protein kinase 7 (PK7), Plasmodium falciparum 3D7 (PF3D7_0213400) (UniProt Q7YTF7); assay: inhibition of Plasmodium PK7 catalytic activity – biochemical, TCAMS antimalarial set, Kinase-Glo luminescence (AID 1159587); settings: recombinant PfPK7, Kinase-Glo ATP depletion luminescence
Sequence (Q7YTF7 1-343): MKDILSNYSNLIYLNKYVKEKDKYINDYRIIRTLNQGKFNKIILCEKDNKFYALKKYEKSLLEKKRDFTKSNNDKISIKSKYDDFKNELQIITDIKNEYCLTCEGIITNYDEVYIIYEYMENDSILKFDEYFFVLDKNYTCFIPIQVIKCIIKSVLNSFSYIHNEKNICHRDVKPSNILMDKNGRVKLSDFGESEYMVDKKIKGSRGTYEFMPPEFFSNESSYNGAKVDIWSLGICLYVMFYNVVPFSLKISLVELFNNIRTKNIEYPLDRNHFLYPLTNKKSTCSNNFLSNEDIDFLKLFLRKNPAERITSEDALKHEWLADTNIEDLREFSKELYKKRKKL

`COc1cccc2c1CCN(CCN1CCC(NC(=O)c3ccc(-c4cccc(Cl)c4Cl)cc3)CC1)C2` was tested. Which outcome did it give?
The outcome was “inactive”.

For `C=CCC1OC(=O)c2cc(OC)cc(OC)c21` (stereo not given), which outcome is on record?
Its outcome is “inactive”.

With `COCC(=O)Nc1nc2ccccc2[nH]1` as the compound, how does the outcome read?
The outcome was “inactive”.

Which outcome does the source give for `COc1ccc(NC(=O)C2c3ccccc3C(=O)N(C3CCCC3)C2c2cccs2)cc1` (stereo not given) here?
Its outcome is “inactive”.

For `CN1C[C@@H](c2ccccc2)c2cc(O)c(CN3CCCCC3)cc2C[C@H]1Cc1ccccc1`, which outcome is on record?
The outcome was “inactive”.

How did the outcome turn out when `CO/C(=C\C=C\c1cc2cc(Cl)c(Cl)cc2[nH]1)C(=O)NC1CCN(CCNc2ccccc2)CC1` was run?
Its outcome is “inactive”.

With `CC(C)(CC1CCCCC1)NC(=O)[C@H](CC1CCCCC1)Nc1ccc(C#N)c2ccccc12` as the compound, how does the outcome read?
The outcome was “inactive”.

Which outcome does the source give for `CC[C@H](NC(=O)c1ccc(NC(=O)OC(C)(C)C)cc1)C(=O)N[C@@H](CO)C(=O)NCCCCc1ccccc1` here?
Its outcome is “inactive”.

`COc1ccccc1CNC(=O)c1ccc(N2CCN(c3ccncc3)CC2)cn1` was tested. Which outcome did it give?
Its outcome is “inactive”.

For `CCCCCCCCCc1c(C)[nH]c2ccccc2c1=O`, which outcome is on record?
The outcome was “inactive”.

`NC(N)=NN=Cc1ccc2c(c1)Cc1ccccc1-2` was tested. Which outcome did it give?
The outcome was “inactive”.

With `CC(C)(C)c1ccc(C(=O)NC2CCC(CCN3CCc4ccc(S(C)(=O)=O)cc4CC3)CC2)cc1C(F)(F)F` (stereo not given) as the compound, how does the outcome read?
Its outcome is “inactive”.

With `O=C(Nc1ccc2c(c1)OCO2)c1cc(-c2cccnc2)cnc1NCc1ccc2c(c1)OCO2` as the compound, how does the outcome read?
Its outcome is “inactive”.

How did the outcome turn out when `COc1ccc(Nc2ccnc3cc(-c4ccccn4)ccc23)cc1OC` was run?
The outcome was “inactive”.

How did the outcome turn out when `CC(C)Cn1c(Sc2ccc(C#N)c([N+](=O)[O-])c2)nnc1-c1cccs1` was run?
Its outcome is “inactive”.

For `Cc1cc(NC(=O)c2ccco2)ccc1OC1CCN(Cc2ccc(F)cc2)C1` (stereo not given), which outcome is on record?
The outcome was “inactive”.

How did the outcome turn out when `Cn1cncc1CNCc1ccc(-c2cccc(-c3nc4ccccc4[nH]3)c2)cc1` was run?
The outcome was “inactive”.

For `COc1cc(C(=O)N2CCOC(CCN3CCc4c(c5ccccc5n4C)C3)(c3ccc(Cl)c(Cl)c3)C2)cc(OC)c1OC` (stereo not given), which outcome is on record?
Its outcome is “inactive”.

For `CC(C)C[C@H](NC(=O)c1cc2ccccc2s1)C(=O)N[C@H]1CCN(Cc2ccc(I)c(OCCN3CCCC3)c2)C1`, which outcome is on record?
The outcome was “inactive”.

`O=C(Nc1cc(F)cc(F)c1)N1CCOC(CCN2CCC(c3ccccc3)CC2)(c2ccc(Cl)c(Cl)c2)C1` (stereo not given) was tested. Which outcome did it give?
Its outcome is “inactive”.

`COc1ccc(-c2nc3cccnc3n2CC(=O)Nc2cc(Cl)c(Cl)cc2Cl)c(OC)c1` was tested. Which outcome did it give?
The outcome was “inactive”.

With `CCCCn1c(C(C)Oc2ccc(Cl)cc2Cl)nc2cc(S(N)(=O)=O)ccc21` (stereo not given) as the compound, how does the outcome read?
Its outcome is “inactive”.

For `CC(C)N1CCN(c2ccc(OCCCN3CCN(c4cccc(Cl)c4Cl)CC3)c(C(F)(F)F)c2)CC1`, which outcome is on record?
Its outcome is “inactive”.

`COc1ccc(OC)c(Cc2cnc3nc(N)[nH]c(=O)c3c2C)c1` was tested. Which outcome did it give?
Its outcome is “inactive”.

`CCCCCCNC(=O)C1Cc2c([nH]c3ccc(C)cc23)C2(CCN(CCc3ccccc3)CC2)N1` (stereo not given) was tested. Which outcome did it give?
Its outcome is “inactive”.

How did the outcome turn out when `COc1cccc(NC(=O)NC2CCN(c3ccnc(Nc4cc(OC)c(OC)c(OC)c4)n3)C2)c1` (stereo not given) was run?
Its outcome is “inactive”.

Which outcome does the source give for `Fc1ccc2nc(-c3ccc(-c4ccc(CNCCc5ccncc5)cc4)s3)[nH]c2c1` here?
The outcome was “inactive”.

For `CC(C)C[C@@H](NC(=O)OC(C)(C)C)C(=O)Nc1ccc(Cc2ccc(NC(=O)[C@@H](CC(C)C)NC(=O)OC(C)(C)C)cc2)cc1`, which outcome is on record?
The outcome was “inactive”.

`COc1ccc(CNCCc2cccs2)cc1-c1ccc(S(=O)(=O)NCCN2CCCC2)s1` was tested. Which outcome did it give?
Its outcome is “inactive”.

For `O=c1c(NCCCN(Cc2ccc(F)cc2)c2ccccn2)c(NCc2cccnc2)c1=O`, which outcome is on record?
The outcome was “inactive”.

Which outcome does the source give for `CC(C)CNCc1ccc(-c2ccc(CN(CCCN3CCN(C)CC3)C(=O)CCC3CCCC3)cc2)cc1` here?
Its outcome is “inactive”.

With `CC(=O)C1=NN(c2ccc(C)cc2)C(c2cccs2)N1c1ccccc1` (stereo not given) as the compound, how does the outcome read?
Its outcome is “inactive”.

Which outcome does the source give for `CCn1cc(-c2cc(C(=O)Nc3ccc(OC)cc3C)c3ccccc3n2)c(C)n1` here?
The outcome was “inactive”.

`O=C(c1ccc(-c2ccc(-c3nc4ccc(C(F)(F)F)cc4[nH]3)s2)cc1)N1CCCCC1CN1CCC(O)C1` (stereo not given) was tested. Which outcome did it give?
The outcome was “inactive”.

With `O=C(NCC1CCN(CCN2CCc3ccc4c(c3C2)OCO4)CC1)c1ccc(-c2ccc(C(F)(F)F)cc2)cc1` as the compound, how does the outcome read?
The outcome was “inactive”.

How did the outcome turn out when `O=C(NCCCCCN1CCC(c2c[nH]c3ccccc23)CC1)c1ccc(Cl)c(Cl)c1` was run?
Its outcome is “inactive”.

For `FC(F)(F)c1ccc2nccc(NN=CC=Cc3ccccc3)c2c1`, which outcome is on record?
The outcome was “inactive”.

Which outcome does the source give for `N#Cc1ccnc(-c2ccc(CNC3CCN(CC4Cn5c(=O)ccc6ccc(F)c4c65)CC3)cc2)c1` (stereo not given) here?
The outcome was “inactive”.

How did the outcome turn out when `COc1cc2nc(NCc3ccc(S(N)(=O)=O)cc3)nc(Nc3ccc(Oc4ccccc4)cc3)c2cc1OC` was run?
Its outcome is “inactive”.

How did the outcome turn out when `Cc1nc(N)nc(N)c1OCc1cccc2c1ccc1ccccc12` was run?
Its outcome is “inactive”.
